Experimental data from PubChem BioAssay (NCATS).
Inconclusive results are not listed. Entries that show only a call come without a potency. Unmarked numbers belong to inactive results. Activity calls are given as the source filed them. Calls come from the whole dose curve; as a rule, active = well fitted inhibition curve with a large enough effect; inconclusive = small, poorly fitted or top-dose-only effect; inactive = no such curve, though single readings can be large or run the other way.

How the values were obtained:
[1] = system: Zika virus NS2B-NS3 protease (unlinked complex); assay: Primary screen GU Rhodamine qHTS for Zika virus inhibitors: Unlinked NS2B-NS3 protease assay (AID 1347159); note: nearly all actives have a fitted effect of over 60% in size
Outline: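 In dose–response format, inhibition of unlinked protease (25 nM) was measured with 1.5 microM bis-peptide Rhodamine110 substrate. Aprotinin served as the intraplate control.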

[2] = system: Zika virus NS2B-NS3 protease (linked construct); assay: Primary screen NINDS Rhodamine qHTS for Zika virus inhibitors (AID 1347160); note: nearly all actives have a fitted effect of over 55% in size
Outline: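 Each compound, titrated, sat 15 min with 25 nM linked protease before 1.5 microM Rhodamine110 substrate went in. Fluorescence gain over the next 15 min, in pH 8.0 Tris with Tween 20, gave Hill-fitted curves.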

Structure (SMILES)	Potency [1]	Potency [2]	activity change, negative = inhibition [1]	activity change, negative = inhibition [2]
COc1cccc(-c2cc(NCc3ccc4c(c3)OCO4)nc(N)n2)c1	inactive	inactive	–	–
CCOC(=O)C(CCc1ccccc1)NC1CSC(c2cccs2)CN(CC(=O)O)C1=O (stereo unspecified)	inactive	inactive	–	–
Cc1ccc(S(=O)(=O)n2ccc(-c3c(-c4ccc(Cl)cc4)noc3C)n2)cc1	inactive	inactive	–	–
O=C1N=C(N2CCOCC2)CN1c1ccc(Cl)cc1	inactive	inactive	–	–
COc1c2c(c(CO)c3c1C(=O)OC3)OC1(C)CCC3(O)C(C)(C)OC(=O)CCC3(C)C1C2 (stereo unspecified)	inactive	inactive	–	–
CC(C)(C)Nc1nc(Nc2ccc(C(N)=O)cc2)cc(N)c1C#N	inactive	inactive	–	–
COC1CC(OC2CCC3(C)C(=CCC4C3C(OC(C)=O)C(OC(=O)/C=C/c3ccccc3)C3(C)C(C(C)O)CCC43O)C2)OC(C)C1OC1CC(OC)C(OC2OC(C)C(OC3OC(CO)C(O)C(O)C3O)C(OC)C2O)C(C)O1 (stereo unspecified)	–	–	0.295% [at 19.1 µM]	23.5% [at 10.7 µM]
C=CC1(C)C=C2CCC3C(C)(C)C(O[C@@H]4O[C@@H](CO)[C@H](O)[C@H]4O)CCC3(C)C2CC1O[C@@H]1O[C@H](C)[C@H](O)[C@H](O)[C@H]1O (stereo partly specified)	inactive	inactive	–	–
CCN(Cc1cccnc1)C(=O)CN(c1ccc(OC)nc1)S(=O)(=O)c1ccccc1C	inactive	inactive	–	–
CC1(C)CC(=O)C2=C(C1)NC(=S)NC2c1cccc(O)c1 (stereo unspecified)	inactive	inactive	–	–
C[C@H]1CC[C@@]2(OC1)O[C@H]1CC3C4CC[C@H]5C[C@@H](O)[C@H](O)C[C@]5(C)C4=CC(=O)[C@]3(C)[C@H]1[C@@H]2C (stereo partly specified)	inactive	inactive	–	–
O=C1CCC=CC1(O)C(=O)OCc1ccccc1O[C@@H]1O[C@H](CO)[C@@H](O)[C@H](O)[C@H]1O (stereo partly specified)	inactive	inactive	–	–
CC(C)C(C(=O)N(C)C(C)C(N)=O)N(C)C(=O)C1CCCN1C(=O)/C=C/C=C/C(O)C(C)O (stereo unspecified)	inactive	inactive	–	–
